The campaign covered roughly 65,000 compounds. About 2,100 (3.2%) showed an effect of 50% or more. The median lay at about -52%. The entries come from a sample that favours strong results as a whole.

This assay deals with Plasmodium falciparum. The assay can be described thus: Screen against P. falciparum Asexual Blood Stage (ABS), at 5uM. It counts as functional, Dd2. The following applies: tested at 5 uM.
Take `Cc1nc(COCc2cnc3n2CCN(C)C3C)cs1` (centres undefined): the INHIBITION is reported as -63.4%. Take `COc1ccc(C(C)NC(=O)C2CCN(S(C)(=O)=O)CC2)cc1C` (centres undefined): the INHIBITION was -118%.

As for `CN(C)CCNC(=O)c1cc(-c2cnc(N3CCCC3)nc2)cn1C`, the INHIBITION is -123%.

As for `N#Cc1ccc(NCCCN2C(=O)COc3ccccc32)nc1`, the INHIBITION was -30.6%. Consider `N#Cc1cccc(CNCCC(=O)N2CCc3sccc3C2)c1`, for which the INHIBITION is listed as 21.5%.

`N#Cc1c(Cl)nsc1NCCCN1C(=O)COc2ccccc21`: the INHIBITION was 58.1%. `CC(C)Cc1noc(CN(C)c2ncccn2)n1`: the INHIBITION is listed as -64.8%. Turning to `Cc1ncsc1C(=O)N1CCN(CCC(C)C)CC1`, the INHIBITION was determined as -64.6%.

As to `CC(C)c1nc(CN(C)C(=O)c2cn3ccsc3n2)cs1`, the INHIBITION is given as -43.1%. For `Clc1cccc(C[C@@H]2NCCC[C@@H]2Nc2ccccc2)c1`, the INHIBITION came to 88.7%. For the compound `Cc1cc(N(Cc2cccs2)C2CC2)n2nc(C(F)(F)F)nc2n1`, the INHIBITION amounted to 67.3%. In the case of `CN(Cc1ccccc1CNC(=O)C1CNC(=O)N1)C1CCCCC1` (centres undefined), the INHIBITION is reported as -35%.

`COc1ccccc1C1(CNc2cn[nH]c(=O)c2Cl)CCOCC1`: the INHIBITION was determined as -28.1%. As for `CCc1ccccc1Nc1noc2c1CN(C(=O)C1CCCO1)CC2` (centres undefined), the figure is 68.6%; as for `Cc1ccc(CN2CC[C@@H]3OCCN(Cc4ccncc4)[C@H]3CC2)s1`, 34.9%. In the case of `CN1CCN(C[C@@H]2CN(C3Cc4ccccc4C3)C[C@@H]2CO)CC1`, the INHIBITION was 51.4%. As for `CC(NC(=O)N1CCN(c2ncccn2)CC1)c1ccc(C#N)cc1` (centres undefined), the INHIBITION is on record as 19.1%.

Regarding `COc1ccc(NC(=O)Cn2nc(C)c(C)cc2=O)cc1`, the INHIBITION is 25.5%. For `O=C(CCc1ccccc1)NCC1CCN(Cc2cccs2)CC1`, the INHIBITION is on record as -7.73%. As to `O=C1N(Cc2cccc(F)c2F)CCCC1(O)CNCc1ccccc1` (centres undefined), the INHIBITION came to 61.9%. Take `CC(C)c1ncc2c(n1)CN(Cc1nnc(Cc3ccccc3)o1)CC2`: the INHIBITION is reported as -45.2%. As for `CCN1CCOCC12CCN(c1nccs1)CC2`, the figure is -144%; as for `c1cnnc(N2CCCC2CNCc2nc(-c3ccco3)no2)c1` (centres undefined), 50.5%. As for `Cc1nc(CN2CCCC(N(C)CC3CCCC3)C2)no1` (centres undefined), the figure is -42.4%; as for `Cc1ccc(N2CCO[C@H]3CN(C(=O)c4cccc(C)n4)C[C@H]32)nn1`, -46.4%; as for `COc1ccc(-n2ccc(C(=O)NCCN3CCCC(C)C3)n2)cc1` (centres undefined), 7.72%. The value for `Cn1cnnc1C1CCCN(C(=O)NCCCn2cccn2)C1` (centres undefined) was -205%; that for `CCc1ccc(CN2C[C@@H]3OCCN(c4ccnc(N(C)C)n4)[C@@H]3C2)o1` was 9.71%. Turning to `CCOc1ccc(Cl)c(C(=O)NCCC(=O)Nc2ccccn2)n1`, the INHIBITION was 31.1%.

Take `Cc1ccc(C2CCCN2CC(=O)N(CCC#N)c2ccccc2)cc1` (centres undefined): the INHIBITION was 62.4%. With `O=C(O)C1(Cc2ccc(-c3cccs3)cc2)CCNC1` (centres undefined), the INHIBITION is recorded as -44.3%. In the case of `COc1ccc(-c2cc(CN)ccc2F)c(OC)c1OC`, the INHIBITION is on record as 13.4%. As for `CCN(CC)c1ccc(NS(=O)(=O)c2cnn(C)c2)cn1`, the figure is -98.6%; as for `Cc1cc(C(=O)N2CCCC(n3cncn3)C2)on1` (centres undefined), -247%; as for `Cc1ccc(CN2CCC3(CC2)NC(=O)CC3c2ccccc2)s1` (centres undefined), 53.7%. `CSc1nccc(N2CCC3(CCCN(Cc4ccc(F)cc4)C3)C2)n1` (centres undefined): the INHIBITION is listed as 2.13%. On to `Cn1cc(Cl)cc1C(=O)N1CCCN(Cc2cccs2)CC1`, for which the INHIBITION came out at -60.9%. As for `NC(=O)C1(Cc2ccccc2-c2cncnc2)CCCNC1` (centres undefined), the figure is -114%; as for `CCc1ccc(S(=O)(=O)N2Cc3c(CN(C)C)nn(C)c3C2)cc1`, 63.9%; as for `c1csc(CN2CCO[C@@H]3CN(C4CCOCC4)C[C@@H]3C2)c1`, -93.2%. In the case of `CC(C)NC(=O)C1CN(C(=O)N(C)C)CC12CCOCC2` (centres undefined), the INHIBITION was determined as -145%. For the compound `COCCCNC(=O)CN1CCC(N2CCN(C)C2=O)CC1`, the INHIBITION was determined as -137%. The value for `COCCn1ccnc1CN1CCc2[nH]cnc2C1c1ccccn1` (centres undefined) was -11.9%; that for `Cn1cc(CN2CCCCC2c2ccc(-c3cccc(Cl)c3)nc2)cn1` (centres undefined) was 55.3%; that for `Cc1ccc(OCC(=O)Nc2ccc(S(C)(=O)=O)cc2)cc1C` was -89.1%. The value for `O=C(c1cc(-n2cccn2)ccc1Cl)N1CCC(N2CCCC2=O)CC1` was -100%; that for `Cc1cc(=O)n2nc(Oc3cccc(C(N)=O)c3)sc2n1` was -166%. The value for `CN(Cc1ccco1)[C@@H]1CN(Cc2ccco2)[C@@H]2CCCO[C@H]12` was 11.7%. In the case of `Cc1noc(C)c1CN1C[C@@H]2CCCO[C@@H]2[C@H](Nc2ccccn2)C1`, the INHIBITION is given as -37.5%. As for `CN(C)C(=O)N1CCC2(CCCN(CCOc3ccccc3)C2)C1` (centres undefined), the figure is 40.1%; as for `CO[C@H]1CCN(C(=O)Cc2ccccn2)[C@H]1Cc1ccncc1`, -128%; as for `CC(C)n1cc(C(=O)NCCN(C)C)c2n[nH]c(=O)c-2c1`, -36.6%. `O=C(c1ccc(F)cc1)N1CC[C@H]2[C@H]1CCN2CC1CCOCC1`: the INHIBITION was -112%. As for `O=C(NC1CC1)c1nc(Cn2c(C(F)F)nc3ccccc32)no1`, the figure is -138%. Turning to `Cc1cncc(C(=O)NCCSCc2cccs2)c1`, the INHIBITION is recorded as -11%. For the compound `N[C@@H]1CC[C@@H](Nc2nccc(CCC(F)(F)F)n2)C1`, the INHIBITION was -4.32%.

As to `Cc1ncc(CN(C)CC(O)c2ccc(Br)cc2)s1` (centres undefined), the INHIBITION is 22.6%. In the case of `O=C(NCc1cc[nH]n1)NCC(c1ccccc1)N1CCOCC1` (centres undefined), the INHIBITION was -82.7%. The value for `CC1=C[C@@H](CN2CCN(C)CC2)[C@H](C(C)C)C[C@H]1Cc1nnc(C)o1` was 16.4%; that for `CCN(Cc1cc(Cl)ccc1OC)Cc1ncnn1CC` was -33.4%; that for `CS(=O)(=O)NCCCN1CCCC1c1ccsc1` (centres undefined) was -73.1%. `Cc1cc(F)ccc1S(=O)(=O)N1CCN(C)c2ccncc21`: the INHIBITION was 22.6%. As for `c1csc(CN2CCCN(c3ccc(Cn4ccnc4)cn3)CC2)c1`, the figure is -41.4%; as for `Fc1ccc(C(NCc2nnc(-c3ccco3)o2)C2CCC2)cc1` (centres undefined), -32.2%; as for `Cc1nc(N2CCC(C)CC2)ncc1-c1cc(O)nc(N2CCCC2)n1`, -113%. Take `CN(C)C(=O)CN1CCCCC1c1nc(N)ncc1-c1ccccc1` (centres undefined): the INHIBITION is given as -40.8%. Regarding `CCc1c(C)nc2ccccc2c1N1CCC(NC(C)=O)CC1`, the INHIBITION was 24.4%. Regarding `O[C@@H]1CC(CNCC2CC2)(COc2cccnc2)C[C@@H]1O` (some centres undefined), the INHIBITION was -24.8%. Take `CC(C)c1noc(CN(Cc2ccccc2)C2CC2)n1`: the INHIBITION is -119%.

With `CN(C)C(=O)NC[C@@H]1OC[C@H]2CN(Cc3cccc(F)c3)CC[C@H]21`, the INHIBITION is given as -66.7%. In the case of `c1ncc2c(n1)CN(Cc1nc(-c3ccoc3)no1)CC2`, the INHIBITION is 58.7%.

Take `O=C(NCCc1ccc(F)cc1)C1CN(C(=O)Cn2cncn2)C1`: the INHIBITION is reported as -29.6%. For the compound `CCOC(=O)[C@H]1[C@@H](O)C(=O)N(C)C12CCN(C(=O)c1ccccc1)CC2`, the INHIBITION was -32.3%. With `Cc1noc(C)c1CN1CCN(C(C)c2nc(C3CC3)no2)CC1` (centres undefined), the INHIBITION was -77.5%. As to `Cc1nc(NC2CCCCC2)cc(C2CCCNC2)n1` (centres undefined), the INHIBITION is recorded as -0.566%. In the case of `CCn1cnnc1CNC(=O)N1CCN(c2ccccc2Cl)CC1`, the INHIBITION was -79.9%. Turning to `CN1CCOC(CNCc2csc(C3CCCCC3)n2)C1` (centres undefined), the INHIBITION turned out to be 58.6%. Regarding `CS(=O)(=O)NC[C@H]1Cn2c(-c3ccc(Cl)cc3)cnc2CO1`, the INHIBITION was 57.1%. `COc1cc(Cl)c(CN2CCC(C(N)=O)C2)cc1Cl` (centres undefined): the INHIBITION is given as 7.24%.

As for `Cn1nccc1-c1nc2c(cc1C(=O)O)CCN(C(=O)C1CC1)CC2`, the INHIBITION is -73.9%. As to `Cc1nn(C)c2nc(N3CCNC(=O)C3Cc3ccccc3)sc12` (centres undefined), the INHIBITION was -81.9%. For `c1cnc(NCc2noc3c2CN(CCN2CCCC2)CC3)nc1`, the INHIBITION is -63.3%. On to `Cc1nc(CN2CCCC(c3cc(C(F)(F)F)[nH]n3)C2)cs1` (centres undefined), for which the INHIBITION is on record as -50.2%. In the case of `c1ccc(-c2cc(CNCCN3CCOCC3)c3nnnn3c2)cc1`, the INHIBITION was -57.2%.

As to `COc1ccccc1-c1ncc(CN2CCCC(CCC(N)=O)C2)s1` (centres undefined), the INHIBITION was -43.7%. Regarding `CN1CCN(C[C@@H]2OC[C@H]3CN(CCc4ccccc4)CC[C@H]32)CC1`, the INHIBITION is given as 66.1%. As for `Fc1ccc(CCC2CCCN(Cc3c[nH]cn3)C2)c(F)c1` (centres undefined), the INHIBITION is reported as 61.6%. With `O=C(COC[C@]12COC[C@H]1CN(C1CCC1)C2)N1CCCC1`, the INHIBITION is given as -115%. In the case of `NCC(=O)N1CCCC(c2cncc(Nc3ncccn3)n2)C1` (centres undefined), the INHIBITION is given as -81.1%. For the compound `O=C(c1cscn1)N1CCc2c(COCC3CC3)cncc2C1`, the INHIBITION is on record as -54.8%. As for `NC(C(=O)N1CCSc2ccccc2C1)c1ccccc1` (centres undefined), the figure is 60.9%; as for `COc1ccc(-c2cnc(N)nc2C2CCCNC2)cc1` (centres undefined), -91.8%. As for `COc1ccc(CNCc2c(C(C)C)nn(C)c2N(C)C)cn1`, the figure is -26.4%. In the case of `O=C(NCC1CC1)C1CCC2(CCN(C(=O)c3cnccn3)CC2)O1` (centres undefined), the INHIBITION turned out to be -40.1%. As to `COc1nccc(N2CC[C@@H](N3CCN(C)CC3)[C@H](O)C2)c1C#N`, the INHIBITION was determined as -50.4%. On to `COCC(O)CNC(=O)Nc1ccc(Cl)cc1-n1cccc1` (centres undefined), for which the INHIBITION is listed as -45.8%. For the compound `Cc1ccccc1COCCOCn1c(C)cc(=O)[nH]c1=O`, the INHIBITION is -70.8%.

As to `Clc1ccc2cccnc2c1CN1CCCC1Cn1cncn1` (centres undefined), the INHIBITION came to 53.7%. For the compound `CCc1nc(NCCc2c(C)nn(CC)c2C)c2cnn(C)c2n1`, the INHIBITION is given as -95.2%.

In the case of `Cc1nc(C2CCCN2CCCn2c(=O)oc3ccccc32)no1` (centres undefined), the INHIBITION is given as -44.1%. Regarding `O=C(NC1CCN(CC2CCCC2)C1)N1CCC(OCC2CC2)CC1` (centres undefined), the INHIBITION is listed as 64.5%. As to `Cc1c(C)n(Cc2ccccn2)c2nc3c(c(N)c12)CCCCC3`, the INHIBITION came out at 23.7%. As for `Cn1ccnc1CCNC(=O)C1CCCN(Cc2cccc(F)c2)C1` (centres undefined), the INHIBITION was 59.3%. Turning to `O=C(NC1CC1)[C@H]1C[C@H]2OCC[C@H]2N(CC2CC2)C1`, the INHIBITION is -28.3%.

For the origin of these results see ChEMBL document CHEMBL4513216, “Probing the Open Global Health Chemical Diversity Library for Multistage-Active Starting Points for Next-Generation Antimalarials” (ACS Infect Dis, 2020).
